# Source: PubChem BioAssay (EPA / NIEHS)
# Inconclusive results are not listed. Calls of active or inactive are those of the source. Rule for the calls: active = hit-call score of the fitted dose curve at least 0.9, where 1 is the maximum; inconclusive = response in the unintended direction; inactive = score below 0.9.
# What was measured:
# [1] = molecular target: Muscarinic acetylcholine receptor M1 (Homo sapiens) (UniProt P11229); experiment: NVS_GPCR_hM1: NovaScreen (NVS) G Protein-Coupled Receptor Assay for human Muscarinic, M1 Receptor (AID 2283270)
# Sequence of Muscarinic acetylcholine receptor M1 (Homo sapiens) (P11229 whole entry, looked up): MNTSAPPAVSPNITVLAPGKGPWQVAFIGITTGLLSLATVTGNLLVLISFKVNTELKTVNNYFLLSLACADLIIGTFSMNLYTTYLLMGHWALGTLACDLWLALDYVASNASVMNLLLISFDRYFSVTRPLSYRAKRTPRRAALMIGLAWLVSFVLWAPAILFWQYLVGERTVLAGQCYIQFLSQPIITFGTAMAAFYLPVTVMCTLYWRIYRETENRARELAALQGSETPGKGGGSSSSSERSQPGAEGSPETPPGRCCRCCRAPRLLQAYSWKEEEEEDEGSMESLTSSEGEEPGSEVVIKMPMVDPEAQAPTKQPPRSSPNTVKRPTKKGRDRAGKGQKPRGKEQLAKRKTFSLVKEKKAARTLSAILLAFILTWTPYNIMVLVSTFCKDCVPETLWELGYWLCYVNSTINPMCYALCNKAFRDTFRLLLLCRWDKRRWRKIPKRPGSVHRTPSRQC
# Outline: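 Cell-free radioligand displacement using membrane protein extracted from CHO cells, read by filter-based scintillation counting 1 h after dosing. Loss of bound signal fitted versus DMSO; primary screen single concentration 25 uM in duplicate, actives followed by concentration series.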
# [2] = test system: rabbit Platelet Activating Factor Receptor (PAF), gene 100354046; experiment: NVS_GPCR_rabPAF: NovaScreen (NVS) G Protein-Coupled Receptor Assay for rabbit Platelet Activating Factor Receptor (PAF) (AID 2283287)
# Outline: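 Rabbit platelet membrane preparation; radioligand displacement read by filter-based scintillation counting 1 h after dosing, loss of signal versus DMSO. Primary screen in duplicate at 25 uM, actives followed up in concentration series.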
# [3] = molecular target: Muscarinic acetylcholine receptor M3 (Homo sapiens) (UniProt P20309); experiment: NVS_GPCR_hM3: NovaScreen (NVS) G Protein-Coupled Receptor Assay for human Muscarinic, M3 Receptor (AID 2283272)
# Sequence of Muscarinic acetylcholine receptor M3 (Homo sapiens) (P20309 whole entry, looked up): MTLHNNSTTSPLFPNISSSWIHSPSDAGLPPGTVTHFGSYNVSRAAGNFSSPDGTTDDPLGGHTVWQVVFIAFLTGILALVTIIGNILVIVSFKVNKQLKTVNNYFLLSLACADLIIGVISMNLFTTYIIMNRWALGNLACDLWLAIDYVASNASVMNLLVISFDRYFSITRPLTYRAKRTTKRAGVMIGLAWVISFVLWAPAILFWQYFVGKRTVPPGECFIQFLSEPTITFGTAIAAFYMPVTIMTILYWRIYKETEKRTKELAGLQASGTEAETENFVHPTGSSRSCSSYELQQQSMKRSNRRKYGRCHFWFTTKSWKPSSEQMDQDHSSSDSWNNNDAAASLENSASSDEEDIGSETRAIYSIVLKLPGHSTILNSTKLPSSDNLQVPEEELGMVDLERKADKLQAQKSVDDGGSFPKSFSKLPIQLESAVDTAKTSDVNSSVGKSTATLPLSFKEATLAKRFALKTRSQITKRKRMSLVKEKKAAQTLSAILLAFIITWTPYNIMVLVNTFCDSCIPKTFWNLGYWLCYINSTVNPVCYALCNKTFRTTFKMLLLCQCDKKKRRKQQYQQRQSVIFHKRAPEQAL
# Outline: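 Radioligand displacement binding on human M3 receptor in CHO-derived membranes, 1 h incubation, filter-based scintillation counting. Primary screen in duplicate at 25 uM; actives followed up in concentration series; loss of signal versus DMSO.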
# [4] = molecular target: Muscarinic acetylcholine receptor M2 (Homo sapiens) (UniProt P08172); experiment: NVS_GPCR_hM2: NovaScreen (NVS) G Protein-Coupled Receptor Assay for human Muscarinic, M2 Receptor (AID 2283273)
# Sequence of Muscarinic acetylcholine receptor M2 (Homo sapiens) (P08172 whole entry, looked up): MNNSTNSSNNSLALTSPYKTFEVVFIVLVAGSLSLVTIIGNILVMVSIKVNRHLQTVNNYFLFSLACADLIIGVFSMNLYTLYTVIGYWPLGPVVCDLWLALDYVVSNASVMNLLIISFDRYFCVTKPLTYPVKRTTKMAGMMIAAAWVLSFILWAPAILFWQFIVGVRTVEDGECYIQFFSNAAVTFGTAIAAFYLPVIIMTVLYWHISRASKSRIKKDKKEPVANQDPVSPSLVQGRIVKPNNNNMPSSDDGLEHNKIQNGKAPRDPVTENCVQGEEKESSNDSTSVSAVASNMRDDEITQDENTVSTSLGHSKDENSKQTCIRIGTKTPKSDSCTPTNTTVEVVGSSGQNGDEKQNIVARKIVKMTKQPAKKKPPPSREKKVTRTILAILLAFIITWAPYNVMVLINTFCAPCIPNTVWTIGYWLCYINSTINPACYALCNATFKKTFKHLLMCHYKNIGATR
# Outline: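 CHO membrane prep, radioligand + test compound, 1 h; filtration, scintillation count. Screen 25 uM duplicate → conc. series for actives. Readout: decrease in binding vs DMSO control.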
# [5] = molecular target: human Muscarinic, M4 Receptor, CHRM4 (gene 1132) (UniProt P08173); experiment: NVS_GPCR_hM4: NovaScreen (NVS) G Protein-Coupled Receptor Assay for human Muscarinic, M4 Receptor (AID 2283274)
# Sequence of human Muscarinic, M4 Receptor, CHRM4 (gene 1132) (P08173 whole entry, looked up): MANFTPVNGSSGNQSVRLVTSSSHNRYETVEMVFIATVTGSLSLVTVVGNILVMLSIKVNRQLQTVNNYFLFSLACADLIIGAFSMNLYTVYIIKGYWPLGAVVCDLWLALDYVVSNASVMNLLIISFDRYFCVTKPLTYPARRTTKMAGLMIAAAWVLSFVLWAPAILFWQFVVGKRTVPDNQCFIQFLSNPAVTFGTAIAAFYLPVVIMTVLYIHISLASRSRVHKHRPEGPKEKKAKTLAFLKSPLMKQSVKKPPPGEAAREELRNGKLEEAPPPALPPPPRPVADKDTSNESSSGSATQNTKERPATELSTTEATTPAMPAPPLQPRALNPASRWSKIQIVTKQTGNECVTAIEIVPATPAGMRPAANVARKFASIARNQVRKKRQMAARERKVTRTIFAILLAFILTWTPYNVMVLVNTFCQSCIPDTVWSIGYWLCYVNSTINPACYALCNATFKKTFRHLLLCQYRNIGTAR
# Outline: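 Cell-free radioligand displacement using CHO-derived human M4 receptor protein, 1 h after dosing; bound radioactivity by filtration and scintillation counting. Primary screen single 25 uM duplicate, actives followed in concentration series.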
# [6] = molecular target: human Neurotensin Receptor (NTS), NTSR1 (gene 4923) (UniProt P30989); experiment: NVS_GPCR_hNTS: NovaScreen (NVS) G Protein-Coupled Receptor Assay for human Neurotensin Receptor (NTS) (AID 2283279)
# Sequence of human Neurotensin Receptor (NTS), NTSR1 (gene 4923) (P30989 whole entry, looked up): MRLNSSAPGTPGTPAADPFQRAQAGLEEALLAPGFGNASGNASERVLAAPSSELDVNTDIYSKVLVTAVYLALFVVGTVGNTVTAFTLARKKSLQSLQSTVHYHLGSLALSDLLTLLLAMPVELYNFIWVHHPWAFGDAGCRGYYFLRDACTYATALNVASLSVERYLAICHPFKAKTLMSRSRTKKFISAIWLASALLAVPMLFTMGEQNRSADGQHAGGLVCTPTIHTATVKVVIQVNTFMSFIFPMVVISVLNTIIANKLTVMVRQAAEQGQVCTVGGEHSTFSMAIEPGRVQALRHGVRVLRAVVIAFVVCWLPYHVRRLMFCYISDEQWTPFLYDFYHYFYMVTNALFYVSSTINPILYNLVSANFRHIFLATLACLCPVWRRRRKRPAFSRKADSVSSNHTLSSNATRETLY
# Outline: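 Radioligand displacement on human NTSR1 protein from CHO cells, cell-free, 1 h, filter-based scintillation counting. Primary screen at 25 uM in duplicate; hits rerun in concentration-response up to 50 uM.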
# [7] = molecular target: human Dopamine Receptor D2 (DRD2), DRD2 (gene 1813) (UniProt P14416); experiment: NVS_GPCR_hDRD2s: NovaScreen (NVS) G Protein-Coupled Receptor Assay for human Dopamine Receptor D2 (DRD2) (AID 2283266)
# Sequence of human Dopamine Receptor D2 (DRD2), DRD2 (gene 1813) (P14416 whole entry, looked up): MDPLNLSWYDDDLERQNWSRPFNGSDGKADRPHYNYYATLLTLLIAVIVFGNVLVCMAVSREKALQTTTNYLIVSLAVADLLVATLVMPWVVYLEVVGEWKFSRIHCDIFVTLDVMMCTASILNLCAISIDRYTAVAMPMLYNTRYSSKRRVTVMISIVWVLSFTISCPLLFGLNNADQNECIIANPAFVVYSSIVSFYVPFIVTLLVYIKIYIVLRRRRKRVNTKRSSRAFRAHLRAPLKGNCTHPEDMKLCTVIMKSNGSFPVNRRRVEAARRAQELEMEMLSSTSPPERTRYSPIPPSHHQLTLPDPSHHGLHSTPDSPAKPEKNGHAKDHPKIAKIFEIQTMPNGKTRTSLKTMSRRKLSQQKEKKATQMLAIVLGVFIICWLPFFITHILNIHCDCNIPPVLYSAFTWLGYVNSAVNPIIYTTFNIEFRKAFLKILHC
# Outline: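 Radioligand displacement used human DRD2 membranes extracted from CHO cells and was read by filter-based scintillation counting after 1.5 hours. Primary screening was in duplicate at 25 uM. Loss of signal versus DMSO was fitted, with concentration series in follow-up.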
# [8] = molecular target: rat Serotonin, 5-Hydroxytryptamine Receptor 1 (5HT1), Non-Selective Binding, Htr1a (gene 24473) (UniProt P19327); experiment: NVS_GPCR_r5HT1_NonSelective: NovaScreen (NVS) G Protein-Coupled Receptor Assay for rat Serotonin, 5-Hydroxytryptamine Receptor 1 (5HT1), Non-Selective Binding (AID 2283286)
# Sequence of rat Serotonin, 5-Hydroxytryptamine Receptor 1 (5HT1), Non-Selective Binding, Htr1a (gene 24473) (P19327 whole entry, looked up): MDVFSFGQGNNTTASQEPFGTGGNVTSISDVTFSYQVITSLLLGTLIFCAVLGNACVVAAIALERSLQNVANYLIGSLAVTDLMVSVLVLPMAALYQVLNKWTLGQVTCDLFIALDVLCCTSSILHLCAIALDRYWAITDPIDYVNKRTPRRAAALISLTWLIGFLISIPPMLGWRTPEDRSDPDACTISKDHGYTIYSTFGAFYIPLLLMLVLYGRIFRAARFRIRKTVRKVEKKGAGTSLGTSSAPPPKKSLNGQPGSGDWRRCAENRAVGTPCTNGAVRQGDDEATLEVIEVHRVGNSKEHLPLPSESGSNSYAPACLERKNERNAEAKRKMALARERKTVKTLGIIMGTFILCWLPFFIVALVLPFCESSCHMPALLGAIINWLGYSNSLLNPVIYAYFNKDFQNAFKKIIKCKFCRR
# Outline: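 Rat cortical membranes, radioligand displacement, 1 h incubation, read by filter scintillation. Primary screen in duplicate at 25 uM. Hits (e.g. ≥30% inhibition) went to concentration-response up to 50 uM, fitted as loss of binding versus DMSO.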
# [9] = molecular target: Neuropeptide Y receptor type 2 (Homo sapiens) (UniProt P49146); experiment: NVS_GPCR_hNPY2: NovaScreen (NVS) G Protein-Coupled Receptor Assay for human Neuropeptide Receptor Y2 (NPY2) (AID 2283277)
# Sequence of Neuropeptide Y receptor type 2 (Homo sapiens) (P49146 whole entry, looked up): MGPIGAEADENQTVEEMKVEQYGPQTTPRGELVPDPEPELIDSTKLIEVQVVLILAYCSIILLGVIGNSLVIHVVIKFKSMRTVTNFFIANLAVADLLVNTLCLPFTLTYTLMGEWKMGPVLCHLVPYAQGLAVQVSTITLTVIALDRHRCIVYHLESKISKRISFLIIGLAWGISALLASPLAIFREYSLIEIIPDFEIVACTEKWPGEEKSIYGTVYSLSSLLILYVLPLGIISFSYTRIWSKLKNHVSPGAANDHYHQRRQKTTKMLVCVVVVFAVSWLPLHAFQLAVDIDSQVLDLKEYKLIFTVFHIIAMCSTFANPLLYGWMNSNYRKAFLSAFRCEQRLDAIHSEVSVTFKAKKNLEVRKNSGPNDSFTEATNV
# Outline: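 Radioligand binding on membranes extracted from SK-N-MC cells, cell-free, read 1 h after dosing by filter-based scintillation counting. Loss of signal vs DMSO. Primary screen in duplicate at 25 uM; actives followed up in concentration-response up to 50 uM.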
# [10] = molecular target: human Leukotriene B4 Receptor 1 (LTB4-BLT1), LTB4R (gene 1241) (UniProt Q15722); experiment: NVS_GPCR_hLTB4_BLT1: NovaScreen (NVS) G Protein-Coupled Receptor Assay for human Leukotriene B4 Receptor 1 (LTB4-BLT1) (AID 2283271)
# Sequence of human Leukotriene B4 Receptor 1 (LTB4-BLT1), LTB4R (gene 1241) (Q15722 whole entry, looked up): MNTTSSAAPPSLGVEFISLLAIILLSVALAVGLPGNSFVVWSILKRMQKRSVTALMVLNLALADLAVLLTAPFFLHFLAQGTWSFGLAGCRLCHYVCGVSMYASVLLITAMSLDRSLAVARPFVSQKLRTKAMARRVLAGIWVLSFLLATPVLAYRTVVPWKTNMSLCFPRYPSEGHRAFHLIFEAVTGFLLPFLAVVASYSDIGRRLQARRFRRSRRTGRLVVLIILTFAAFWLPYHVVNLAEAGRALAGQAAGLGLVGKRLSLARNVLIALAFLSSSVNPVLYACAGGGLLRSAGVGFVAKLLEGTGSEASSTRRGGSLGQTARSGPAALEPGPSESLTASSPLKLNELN
# Outline: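 Radioligand displacement binding on receptor extracted from human neutrophils, cell-free, 1 h after dosing; filter-based scintillation counting. Primary screen in duplicate at 25 uM, actives retested in concentration-response up to 50 uM; loss of signal versus DMSO.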
# [11] = molecular target: human Neuropeptide Receptor Y1 (NPY1), NPY1R (gene 4886) (UniProt P25929); experiment: NVS_GPCR_hNPY1: NovaScreen (NVS) G Protein-Coupled Receptor Assay for human Neuropeptide Receptor Y1 (NPY1) (AID 2283276)
# Outline: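 Cell-free radioligand binding using receptor extracted from SK-N-MC cells, 1 h incubation, filter-based scintillation counting. Primary screen single concentration 25 uM in duplicate; actives followed in concentration series. Loss of bound signal scored versus DMSO.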
# [12] = molecular target: mouse Cholecystokinin, CCK1 Receptor (CCKA), Cckar (gene 12425) (UniProt O08786); experiment: NVS_GPCR_mCCKAPeripheral: NovaScreen (NVS) G Protein-Coupled Receptor Assay for mouse Cholecystokinin, CCK1 Receptor (CCKA) (AID 2283285)
# Sequence of mouse Cholecystokinin, CCK1 Receptor (CCKA), Cckar (gene 12425) (O08786 whole entry, looked up): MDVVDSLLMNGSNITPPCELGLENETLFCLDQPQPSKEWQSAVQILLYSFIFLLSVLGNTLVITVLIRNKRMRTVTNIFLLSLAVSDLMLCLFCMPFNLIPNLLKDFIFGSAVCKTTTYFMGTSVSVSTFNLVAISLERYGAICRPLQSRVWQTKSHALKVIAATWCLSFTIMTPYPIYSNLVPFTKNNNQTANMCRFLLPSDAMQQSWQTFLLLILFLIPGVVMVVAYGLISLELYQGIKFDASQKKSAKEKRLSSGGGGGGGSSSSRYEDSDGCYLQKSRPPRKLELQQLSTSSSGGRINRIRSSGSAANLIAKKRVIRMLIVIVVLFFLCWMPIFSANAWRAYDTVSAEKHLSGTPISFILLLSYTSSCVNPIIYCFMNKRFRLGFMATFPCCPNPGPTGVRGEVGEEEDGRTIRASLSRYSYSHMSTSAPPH
# Outline: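 Radioligand competitive displacement on mouse pancreatic membranes, 2 h incubation; filter-based scintillation counting, loss of signal versus DMSO. Single-concentration screen at 25 uM in duplicate, actives retested in concentration-response up to 50 uM.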
# [13] = molecular target: human Neurokinin, NK2 Receptor, TACR2 (gene 6865) (UniProt P21452); experiment: NVS_GPCR_hNK2: NovaScreen (NVS) G Protein-Coupled Receptor Assay for human Neurokinin, NK2 Receptor (AID 2283278);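 note: actives reduce bound radioligand signal relative to DMSO baseline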
# Sequence of human Neurokinin, NK2 Receptor, TACR2 (gene 6865) (P21452 whole entry, looked up): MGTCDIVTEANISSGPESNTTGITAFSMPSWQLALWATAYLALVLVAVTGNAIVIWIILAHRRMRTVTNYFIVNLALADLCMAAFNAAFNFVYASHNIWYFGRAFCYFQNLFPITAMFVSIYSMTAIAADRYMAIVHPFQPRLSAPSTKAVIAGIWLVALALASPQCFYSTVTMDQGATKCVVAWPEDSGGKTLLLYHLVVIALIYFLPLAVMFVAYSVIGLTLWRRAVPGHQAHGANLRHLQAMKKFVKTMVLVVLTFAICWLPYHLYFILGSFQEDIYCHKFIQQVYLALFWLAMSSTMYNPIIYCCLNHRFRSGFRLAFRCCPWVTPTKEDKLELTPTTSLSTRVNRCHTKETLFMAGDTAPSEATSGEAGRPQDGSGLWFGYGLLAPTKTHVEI
# Outline: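 Filter-based scintillation counting measured radioligand bound to receptor extracted from CHO cells, 4 hours after compound addition. Chemicals screened first at 25 uM in duplicate, with actives retested in concentration series relative to DMSO.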
# [14] = molecular target: human Thromboxane A2 Receptor (TXA2), TBXA2R (gene 6915) (UniProt P21731); experiment: NVS_GPCR_hTXA2: NovaScreen (NVS) G Protein-Coupled Receptor Assay for human Thromboxane A2 Receptor (TXA2) (AID 2283282);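 note: actives reduce bound radioligand signal relative to DMSO baseline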
# Outline: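 Cell-free radioligand binding on membrane protein from human platelets; radioligand displacement read by filter-based scintillation counting after 1 h. Primary screen in duplicate at 25 uM, actives then run in concentration series; loss of signal versus DMSO.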
structure (smiles),measurement,setting,value
O=c1n(Cl)c(=O)n(Cl)c(=O)n1Cl,outcome,[1],inactive
same,outcome,[2],inactive
Cn1c(-c2ccccc2)cc(-c2ccccc2)[n+]1C,AC50,[1],2.84 µM (active)
same,AC50,[3],9.02 µM (active)
same,AC50,[4],3.97 µM (active)
same,AC50,[5],7.59 µM (active)
same,outcome,[6],inactive
OC(c1ccc(Cl)cc1)(c1ccc(Cl)cc1)C(Cl)(Cl)Cl,outcome,[7],inactive
COc1cc(Cl)c(OC)cc1Cl,outcome,[8],inactive
CC1(C)CON(Cc2ccccc2Cl)C1=O,outcome,[2],inactive
COP(=O)(OC)O/C(C)=C/C(=O)N(C)C,outcome,[6],inactive
CCNP(=S)(OC)O/C(C)=C/C(=O)OC(C)C (stereo not drawn),outcome,[4],inactive
same,outcome,[9],inactive
CC(C)(C)C(=O)C(Oc1ccc(Cl)cc1)n1cncn1 (stereo not drawn),AC50,[10],11.8 µM (active)
same,outcome,[3],inactive
same,AC50,[4],4.96 µM (active)
same,outcome,[5],inactive
CCCCC(O)(Cn1cncn1)c1ccc(Cl)cc1Cl (stereo not drawn),outcome,[10],inactive
same,outcome,[4],inactive
same,outcome,[11],inactive
same,outcome,[12],inactive
CC1(C)CCC(=Cc2ccc(Cl)cc2)C1(O)Cn1cncn1 (stereo not drawn),outcome,[8],inactive
CCNC(=O)NC(=O)C(C#N)=NOC,outcome,[5],inactive
CC(C)N1C(=O)N(c2ccccc2)CSC1=NC(C)(C)C,outcome,[2],inactive
CC1(C)C(C(=O)OC(C#N)c2cccc(Oc3ccccc3)c2)C1(C)C (stereo not drawn),outcome,[13],inactive
same,outcome,[12],inactive
CCN(CC)C(=O)C(C)Oc1cccc2ccccc12 (stereo not drawn),outcome,[14],inactive
N#Cc1c(Cl)cccc1Cl,outcome,[5],inactive
CCCC(=NOCC)C1=C(O)CC(CC(C)SCC)CC1=O (stereo not drawn),outcome,[2],inactive
N#CN=C1SCCN1Cc1ccc(Cl)nc1,outcome,[9],inactive
COCC(=O)N(c1c(C)cccc1C)C(C)C(=O)OC (stereo not drawn),outcome,[2],inactive
CCOc1nc(F)cc2nc(S(=O)(=O)Nc3c(Cl)cccc3Cl)nn12,outcome,[13],inactive
CS(=O)(=O)c1cc(C(F)(F)F)ccc1C(=O)c1cnoc1C1CC1,AC50,[2],19.1 µM (active)
Cc1c(COC(=O)[C@@H]2[C@H](/C=C(\Cl)C(F)(F)F)C2(C)C)cccc1-c1ccccc1,outcome,[13],inactive
Nc1c(Cl)c(Cl)nc(C(=O)O)c1Cl,outcome,[2],inactive
CCSC(=O)N1CCCCCC1,AC50,[3],8.57 µM (active)
same,AC50,[4],6.85 µM (active)
same,AC50,[5],4.96 µM (active)
CCOC(=O)C(C)OC(=O)c1cc(Oc2ccc(C(F)(F)F)cc2Cl)ccc1[N+](=O)[O-] (stereo not drawn),outcome,[12],inactive
Cc1cc(C)nc(Nc2ccccc2)n1,AC50,[3],12.4 µM (active)
same,AC50,[4],4.96 µM (active)
same,AC50,[5],14.9 µM (active)
O=C(Nc1ccccc1-c1ccc(Cl)cc1)c1cccnc1Cl,outcome,[6],inactive
